Test results reported in article PMC7862700, “An all-to-all approach to the identification of sequence-specific readers for epigenetic DNA modifications on cytosine”.

Key:
Experiment in all cases: DAPPL (digital affinity profiling via proximity ligation, sequencing); 10 mM Tris-HCl pH 7.5, 50 mM NaCl, 1 mM DTT, 4% glycerol, room temperature, 30 min; GST-TFs on glutathione beads, 16-mer random dsDNA library, 0.1% formaldehyde crosslink after washing; high values mean tight binding
[1] = molecular target: T1, FEV (Homo sapiens, UniProt Q99581 1-238); details: protein: recombinant; tags: N-terminal GST; dsDNA, one strand shown
T1 sequence: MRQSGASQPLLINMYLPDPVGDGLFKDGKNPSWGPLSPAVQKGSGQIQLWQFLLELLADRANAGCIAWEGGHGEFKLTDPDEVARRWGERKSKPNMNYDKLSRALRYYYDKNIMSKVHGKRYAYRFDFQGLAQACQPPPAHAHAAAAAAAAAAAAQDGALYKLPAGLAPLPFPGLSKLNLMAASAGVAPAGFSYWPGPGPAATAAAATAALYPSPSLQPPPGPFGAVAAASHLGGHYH
In short: (§1)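 Each value of binding signal is a hexamer's read frequency for a factor divided by the same hexamer's frequency in the tag-only sample. Barcoded, bead-captured GST fusions of human transcription factors made in yeast were pooled with that sample and incubated with 200 nmole of a random double-stranded 16-mer DNA library in Tris/NaCl/DTT/glycerol buffer at room temperature for 30 min. Washing, 0.1% formaldehyde crosslinking, proximity ligation, PCR and Illumina NextSeq500 sequencing followed.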

[2] = molecular target: ETV5 (Homo sapiens, UniProt P41161 1-510); details: protein: recombinant; tags: N-terminal GST; dsDNA, one strand shown
Chain of ETV5 (P41161 whole entry): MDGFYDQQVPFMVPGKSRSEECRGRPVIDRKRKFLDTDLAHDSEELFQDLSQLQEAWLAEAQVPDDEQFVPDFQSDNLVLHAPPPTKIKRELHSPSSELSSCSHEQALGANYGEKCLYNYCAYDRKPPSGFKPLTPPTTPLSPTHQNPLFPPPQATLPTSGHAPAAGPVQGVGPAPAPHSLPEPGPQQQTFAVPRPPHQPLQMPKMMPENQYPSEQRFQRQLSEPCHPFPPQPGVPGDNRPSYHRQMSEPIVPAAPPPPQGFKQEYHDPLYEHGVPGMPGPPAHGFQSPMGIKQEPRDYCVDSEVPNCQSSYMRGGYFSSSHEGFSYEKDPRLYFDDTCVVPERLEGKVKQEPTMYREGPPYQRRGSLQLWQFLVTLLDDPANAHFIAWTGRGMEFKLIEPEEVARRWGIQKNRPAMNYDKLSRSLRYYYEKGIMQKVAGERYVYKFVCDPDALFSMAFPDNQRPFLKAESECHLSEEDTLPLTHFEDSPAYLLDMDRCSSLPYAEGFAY
In short: as §1

[3] = molecular target: HSF1 (Homo sapiens, UniProt Q00613 1-529); details: protein: recombinant; tags: N-terminal GST; chain copies: 3; dsDNA, one strand shown
Chain of HSF1 (Q00613 whole entry): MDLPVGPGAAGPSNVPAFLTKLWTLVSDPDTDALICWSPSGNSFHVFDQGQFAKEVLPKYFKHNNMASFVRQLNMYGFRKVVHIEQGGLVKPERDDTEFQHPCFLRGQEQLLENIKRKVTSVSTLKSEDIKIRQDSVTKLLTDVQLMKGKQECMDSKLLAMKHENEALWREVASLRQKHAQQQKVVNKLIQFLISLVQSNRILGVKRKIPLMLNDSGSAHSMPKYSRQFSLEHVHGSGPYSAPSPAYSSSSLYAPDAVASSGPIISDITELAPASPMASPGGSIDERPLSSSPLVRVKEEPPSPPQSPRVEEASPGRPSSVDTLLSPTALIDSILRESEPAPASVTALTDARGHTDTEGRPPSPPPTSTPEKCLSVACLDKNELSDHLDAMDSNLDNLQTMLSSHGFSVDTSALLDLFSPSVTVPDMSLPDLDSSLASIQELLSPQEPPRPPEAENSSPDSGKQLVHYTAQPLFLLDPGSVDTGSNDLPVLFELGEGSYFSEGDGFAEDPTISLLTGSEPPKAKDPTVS
In short: as §1

[4] = molecular target: T2, SPIC (Homo sapiens, UniProt Q8N5J4 1-248); details: protein: recombinant; tags: N-terminal GST; dsDNA, one strand shown
T2 sequence: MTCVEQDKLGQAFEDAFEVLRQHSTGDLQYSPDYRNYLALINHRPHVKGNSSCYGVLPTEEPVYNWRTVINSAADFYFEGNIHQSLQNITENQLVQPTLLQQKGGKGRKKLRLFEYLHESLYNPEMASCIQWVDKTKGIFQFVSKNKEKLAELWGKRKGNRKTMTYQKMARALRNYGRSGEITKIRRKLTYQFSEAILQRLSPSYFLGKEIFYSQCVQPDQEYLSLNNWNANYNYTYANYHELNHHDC
In short: as §1

[5] = molecular target: ELF4 (Homo sapiens, UniProt Q99607 1-663); details: protein: recombinant; tags: N-terminal GST; dsDNA, one strand shown
Chain of ELF4 (Q99607 whole entry): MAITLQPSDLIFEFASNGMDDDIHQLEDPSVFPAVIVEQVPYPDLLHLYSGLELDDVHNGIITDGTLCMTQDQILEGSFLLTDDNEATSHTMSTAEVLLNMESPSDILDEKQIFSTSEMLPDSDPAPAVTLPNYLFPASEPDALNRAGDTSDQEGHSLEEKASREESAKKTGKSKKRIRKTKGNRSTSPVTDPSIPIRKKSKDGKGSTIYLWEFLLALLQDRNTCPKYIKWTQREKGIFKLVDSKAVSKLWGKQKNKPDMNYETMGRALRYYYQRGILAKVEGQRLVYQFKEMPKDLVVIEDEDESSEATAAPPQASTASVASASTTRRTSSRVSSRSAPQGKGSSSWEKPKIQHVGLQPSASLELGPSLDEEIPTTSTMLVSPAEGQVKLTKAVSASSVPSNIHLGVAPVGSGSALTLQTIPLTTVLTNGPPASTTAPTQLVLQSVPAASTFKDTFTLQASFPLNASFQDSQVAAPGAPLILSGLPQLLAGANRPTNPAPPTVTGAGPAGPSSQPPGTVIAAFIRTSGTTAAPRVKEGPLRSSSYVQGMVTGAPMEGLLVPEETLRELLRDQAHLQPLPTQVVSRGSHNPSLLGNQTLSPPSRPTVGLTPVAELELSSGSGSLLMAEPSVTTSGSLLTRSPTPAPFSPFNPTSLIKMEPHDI
In short: as §1

[6] = molecular target: T3, ELK4 (Homo sapiens, UniProt P28324-2 1-405); details: protein: recombinant; tags: N-terminal GST; dsDNA, one strand shown
T3 sequence: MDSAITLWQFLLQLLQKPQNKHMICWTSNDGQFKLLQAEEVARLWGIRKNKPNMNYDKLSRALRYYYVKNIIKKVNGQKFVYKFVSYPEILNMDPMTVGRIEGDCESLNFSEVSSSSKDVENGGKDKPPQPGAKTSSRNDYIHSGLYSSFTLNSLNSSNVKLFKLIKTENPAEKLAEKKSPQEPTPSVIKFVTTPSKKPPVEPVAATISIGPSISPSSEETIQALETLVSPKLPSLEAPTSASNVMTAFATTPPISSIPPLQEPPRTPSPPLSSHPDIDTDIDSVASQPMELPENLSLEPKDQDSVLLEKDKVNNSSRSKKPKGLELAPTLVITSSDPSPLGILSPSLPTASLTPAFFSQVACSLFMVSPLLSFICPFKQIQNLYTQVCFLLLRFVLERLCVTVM
In short: as §1

[7] = molecular target: T4, ETV2 (Homo sapiens, UniProt O00321 1-342); details: protein: recombinant; tags: N-terminal GST; dsDNA, one strand shown
T4 sequence: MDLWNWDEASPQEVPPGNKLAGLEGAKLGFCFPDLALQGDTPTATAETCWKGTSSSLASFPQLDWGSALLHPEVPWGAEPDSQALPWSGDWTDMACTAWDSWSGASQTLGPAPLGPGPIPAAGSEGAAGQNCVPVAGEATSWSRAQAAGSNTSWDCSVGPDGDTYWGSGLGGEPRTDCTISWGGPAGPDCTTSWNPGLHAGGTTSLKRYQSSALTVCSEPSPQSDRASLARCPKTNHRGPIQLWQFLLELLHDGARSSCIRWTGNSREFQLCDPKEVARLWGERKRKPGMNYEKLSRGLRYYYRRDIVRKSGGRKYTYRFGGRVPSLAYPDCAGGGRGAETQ
In short: as §1

[8] = molecular target: T5, ELF3 (Homo sapiens, UniProt P78545 1-371); details: protein: recombinant; tags: N-terminal GST; dsDNA, one strand shown
T5 sequence: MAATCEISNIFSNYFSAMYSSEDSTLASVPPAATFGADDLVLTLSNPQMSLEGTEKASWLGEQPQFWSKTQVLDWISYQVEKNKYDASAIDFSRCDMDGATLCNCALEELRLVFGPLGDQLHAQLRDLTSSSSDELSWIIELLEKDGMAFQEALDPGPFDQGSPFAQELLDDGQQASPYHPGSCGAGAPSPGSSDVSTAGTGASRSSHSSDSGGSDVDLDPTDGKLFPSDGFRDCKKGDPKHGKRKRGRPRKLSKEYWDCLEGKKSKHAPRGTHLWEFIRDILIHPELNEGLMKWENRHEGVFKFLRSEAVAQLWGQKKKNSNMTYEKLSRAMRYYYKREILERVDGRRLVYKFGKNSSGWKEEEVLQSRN
In short: as §1

[9] = molecular target: CRX (Homo sapiens, UniProt O43186 1-299); details: protein: recombinant; tags: N-terminal GST; dsDNA, one strand shown
Chain of CRX (O43186 whole entry): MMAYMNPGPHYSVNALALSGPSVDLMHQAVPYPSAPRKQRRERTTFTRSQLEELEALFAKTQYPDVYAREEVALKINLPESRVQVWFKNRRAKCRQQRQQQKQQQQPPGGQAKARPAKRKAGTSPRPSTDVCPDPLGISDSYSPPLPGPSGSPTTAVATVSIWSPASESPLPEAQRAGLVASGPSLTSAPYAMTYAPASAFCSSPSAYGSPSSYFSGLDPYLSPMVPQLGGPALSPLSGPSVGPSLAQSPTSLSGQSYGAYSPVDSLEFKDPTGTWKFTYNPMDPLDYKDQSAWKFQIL
In short: as §1

[10] = molecular target: ETV1 (Homo sapiens, UniProt P50549 1-477); details: protein: recombinant; tags: N-terminal GST; dsDNA, one strand shown
Chain of ETV1 (P50549 whole entry): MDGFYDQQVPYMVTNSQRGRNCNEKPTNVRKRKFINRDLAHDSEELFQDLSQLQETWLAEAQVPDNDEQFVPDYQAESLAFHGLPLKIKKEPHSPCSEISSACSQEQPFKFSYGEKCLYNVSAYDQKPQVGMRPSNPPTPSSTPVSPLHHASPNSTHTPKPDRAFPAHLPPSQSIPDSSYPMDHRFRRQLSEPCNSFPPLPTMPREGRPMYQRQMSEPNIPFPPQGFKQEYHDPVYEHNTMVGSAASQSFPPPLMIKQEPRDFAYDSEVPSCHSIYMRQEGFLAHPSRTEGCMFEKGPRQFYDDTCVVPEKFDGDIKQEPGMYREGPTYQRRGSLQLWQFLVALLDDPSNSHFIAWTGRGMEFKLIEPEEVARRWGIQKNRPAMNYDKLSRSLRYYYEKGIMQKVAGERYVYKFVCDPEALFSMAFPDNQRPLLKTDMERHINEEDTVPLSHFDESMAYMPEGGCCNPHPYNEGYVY
In short: as §1

With AGTATC as the sequence, how does the binding signal [1] read?
The binding signal was 1.12 fold enrichment (6-mer frequency, TF over GST control).

What about the binding signal [2] of the same sequence?
Its binding signal is 1.18 fold enrichment (6-mer frequency, TF over GST control).

What about the binding signal [3] of the same sequence?
The binding signal was 1.03 fold enrichment (6-mer frequency, TF over GST control).

And the binding signal [4]?
Its binding signal is 1.14 fold enrichment (6-mer frequency, TF over GST control).

And the binding signal [5]?
Its binding signal is 1.12 fold enrichment (6-mer frequency, TF over GST control).

And the binding signal [6]?
The binding signal was 1.1 fold enrichment (6-mer frequency, TF over GST control).

What about the binding signal [7] of the same sequence?
Its binding signal is 1.26 fold enrichment (6-mer frequency, TF over GST control).

And the binding signal [8]?
The binding signal was 1.16 fold enrichment (6-mer frequency, TF over GST control).

What about the binding signal [9] of the same sequence?
Its binding signal is 1.03 fold enrichment (6-mer frequency, TF over GST control).

And the binding signal [10]?
Its binding signal is 1.07 fold enrichment (6-mer frequency, TF over GST control).
